Screening data from PubChem BioAssay.
VP16 counter = counter-screen for ROR gamma inhibitors: Gal4-VP16 reporter; Potency, µM (highest dose often 53.6 µM), usual class: inhibitors; AID 2546; 310,000 tested, 3.5% active; Drosophila S2 Gal4-VP16 UAS-luciferase, luminescence, 20 h;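 note: Gal4-VP16 expression switched on by copper sulfate through the metallothionein promoter; nearly all actives have a fitted effect of over 50% in size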
RORg inh = blocks mouse ROR gamma transcriptional activity | P51450 | Drosophila S2 Gal4-RORgamma UAS-luciferase reporter, 20 h | Potency, µM (top dose mostly 53.6 µM), usual class: inhibitors | 310,000 tested, 5.4% active; note: nearly all actives have a fitted effect of over 60% in size
Target sequence (P51450 whole entry, looked up, the tested form may be a part): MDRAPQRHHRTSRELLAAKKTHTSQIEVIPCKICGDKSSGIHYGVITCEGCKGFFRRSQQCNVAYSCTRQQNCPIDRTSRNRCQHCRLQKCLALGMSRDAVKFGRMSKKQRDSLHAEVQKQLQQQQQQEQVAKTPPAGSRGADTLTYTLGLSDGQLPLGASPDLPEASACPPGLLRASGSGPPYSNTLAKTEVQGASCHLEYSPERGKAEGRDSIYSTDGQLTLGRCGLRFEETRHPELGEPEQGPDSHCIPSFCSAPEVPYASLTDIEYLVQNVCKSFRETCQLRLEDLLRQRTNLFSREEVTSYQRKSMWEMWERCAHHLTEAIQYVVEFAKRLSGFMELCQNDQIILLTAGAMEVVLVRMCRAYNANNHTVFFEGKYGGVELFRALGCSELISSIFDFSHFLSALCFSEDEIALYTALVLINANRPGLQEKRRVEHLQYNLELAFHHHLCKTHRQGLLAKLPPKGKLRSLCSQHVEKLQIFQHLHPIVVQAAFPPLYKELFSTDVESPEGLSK
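Drosophila S2 cells stably expressing Gal4-DBD/mouse RORγ fusion under metallothionein promoter plus UAS-luciferase; compound 1 h, then 700 uM CuSO4 induction for 20 h at ambient temperature; inhibition read as reduced luminescence.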
12-LOX inh = ALOX12 (human) lipoxygenase inhibition; P18054; purified 12hLO, xylenol orange hydroperoxide absorbance; Potency, µM (highest dose often 108 µM), hits mostly inhibitors; 580,000 tested, 1.1% active
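Hydroperoxide product was detected by ferrous iron/xylenol orange as the 573 to 405 nm absorbance ratio. Arachidonic acid at 40 uM (final) was turned over for 30 min at room temperature by 150 nM human 12hLO, pH 7.0 Hepes buffer, after 15 min compound preincubation.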
ELG1 DNA repair = inhibitors of ELG1-dependent DNA repair in HEK293T cells. HEK293T ELG1-luciferase reporter, luminescence, 16 h; DNA damage induced by 5-fluorouridine. Potency, µM (titrated, usually from 46.1 µM), hits mostly inhibitors. AID 504467. 330,000 tested, 2.3% active; note: nearly all actives have a fitted effect of over 55% in size
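DMSO vehicle served as the neutral condition. Each well held 2,000 cells given 5-fluorouridine plus compound; after 16 hr at 37 °C/5% CO2, ONE-Glo was added and luciferase measured 30 min later.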
TDP1 cell CPT = DT40-hTDP1 cell growth loss with CPT. chicken DT40 Tdp1-/-;hTDP1 cells + 20 nM CPT, ATP luminescence, 48 h. Potency, µM (top dose mostly 46.2 µM), hits mostly inhibitors. 420,000 tested, 12% active. AID 686979; note: nearly all actives have a fitted effect of over 55% in size
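Chicken DT40 Tdp1-/- cells stably complemented with human TDP1 were seeded at 400 cells/well in medium containing 20 nM camptothecin, exposed to pin-transferred compounds, and grown at 37 °C for at least 48 hr. Viability was read as ATP luminescence.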
TDP1 cell noCPT = qHTS for Inhibitors of human tyrosyl-DNA phosphodiesterase 1 (TDP1): qHTS in cells in absence of CPT; DT40 Tdp1-/- hTDP1 cells, no CPT, ATP luminescence, 48 h; Potency, µM (titrated, usually from 46.2 µM), actives largely listed as inhibitors; 420,000 tested, 15% active; AID 686978, 2013; note: nearly all actives have a fitted effect of over 55% in size
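Luminescent ATP content (CellTiter-Glo) served as the growth readout. Knockout chicken DT40 cells expressing human TDP1 were exposed to compounds without camptothecin for a minimum 48 hr at 37 °C.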
Large screens that a line does not name were inactive. Shown are actives, neighbours in structure and some others; about 15% of the full set was active somewhere. Calls come from the whole dose curve; as a rule, active = well fitted curve in the direction sought with a large enough effect; inconclusive = small, poorly fitted or top-dose-only effect, or another doubt; inactive = no such curve, though single readings can be large; an effect the other way counts as inactive or inconclusive.

CSc1ccc(NC(=O)Cc2cc(Cl)c3c(c2)OCCCO3)cc1	none (no result: VP16 counter, RORg inh, ELG1 DNA repair, TDP1 cell CPT, TDP1 cell noCPT)
C=CC(=O)OCCSc1nc(N2CCOCC2)nc(N2CCOCC2)n1	none (no result: VP16 counter, RORg inh, ELG1 DNA repair, TDP1 cell CPT, TDP1 cell noCPT)
Cn1cc(C(=O)N2CCC3(CC2)CN(Cc2ccccc2)CC3CO)cn1 (centres undefined)	none (no result: VP16 counter, RORg inh, ELG1 DNA repair, TDP1 cell CPT, TDP1 cell noCPT)
O=S(=O)(Nc1ncnc2sc3c(c12)CCC3)c1ccc(Cl)s1	12-LOX inh inconclusive, TDP1 cell CPT inconclusive, TDP1 cell noCPT 13µM
CN(C)CCCN(C(=O)c1ccc(S(=O)(=O)N(C)C2CCCCC2)cc1)c1nc2ccc(Br)cc2s1	VP16 counter inconclusive, RORg inh inconclusive, 12-LOX inh inconclusive, TDP1 cell CPT inconclusive, TDP1 cell noCPT inconclusive
Cc1ccccc1/C=C1\Cc2ccccc2C1=O	none (no result: VP16 counter, RORg inh, ELG1 DNA repair, TDP1 cell CPT, TDP1 cell noCPT)
O=C(c1ccc(Cl)c(Cl)c1)N1CCC(=O)N(C(COCc2ccccc2)Cc2ccccc2)CC1 (centres undefined)	12-LOX inh inconclusive, ELG1 DNA repair inconclusive, TDP1 cell CPT 16µM, TDP1 cell noCPT 23µM
Cc1cc(-c2ccc(N=Nc3ccc4c(S(=O)(=O)O)cc(S(=O)(=O)O)c(N)c4c3O)c(C)c2)ccc1N=Nc1ccc2c(S(=O)(=O)O)cc(S(=O)(=O)O)c(N)c2c1O	VP16 counter inconclusive, RORg inh inconclusive, TDP1 cell CPT 7.5µM, TDP1 cell noCPT 12µM (no result: ELG1 DNA repair)
CC(=O)c1ccc(NC(=S)NC(=O)Cc2ccc(Cl)cc2)cc1	RORg inh inconclusive
CCn1cc(S(=O)(=O)N2CCCCC2c2nc(-c3ccncc3)n[nH]2)cn1 (centres undefined)	none (no result: VP16 counter, RORg inh, ELG1 DNA repair, TDP1 cell CPT, TDP1 cell noCPT)
CCn1c(SCc2ccc(Cl)c(Cl)c2)nnc1C(C)NC(=O)c1ccc(OC)cc1 (centres undefined)	ELG1 DNA repair inconclusive, TDP1 cell CPT 16.4µM, TDP1 cell noCPT 16.4µM
Cc1ccc(NC(=S)c2nc3ccccc3[nH]2)c(C)c1	VP16 counter inconclusive, RORg inh 14µM, ELG1 DNA repair inconclusive, TDP1 cell CPT inconclusive, TDP1 cell noCPT inconclusive
Cc1oc2c(O)c(O)ccc2c(=O)c1-c1cnn(-c2ccccc2)c1	12-LOX inh inconclusive, ELG1 DNA repair inconclusive, TDP1 cell CPT inconclusive, TDP1 cell noCPT 18µM
CC(=O)Oc1ccc(C(=O)Nc2cccc(C(=O)NC(C)(C)C)c2)cc1	none
Cc1oc2c(O)c(O)ccc2c(=O)c1-c1ccccc1	12-LOX inh inconclusive, TDP1 cell noCPT inconclusive
COc1cccc(CC(=O)N2CCc3nn(C)c(=O)n3CC2)c1	none (no result: VP16 counter, RORg inh, ELG1 DNA repair, TDP1 cell CPT, TDP1 cell noCPT)
COc1cc(OC)c2c(-c3ccccc3)cc(=O)oc2c1C(CCN1CCCC(C)C1)c1ccc(N(C)C)cc1 (centres undefined)	RORg inh inconclusive, TDP1 cell CPT inconclusive, TDP1 cell noCPT 21µM
c1coc(Cn2c(-c3ccco3)nc3ccccc32)c1	ELG1 DNA repair inconclusive, TDP1 cell CPT inconclusive, TDP1 cell noCPT inconclusive
Cc1[nH]ncc1CNC(=O)c1ccc(CC2CCN(S(C)(=O)=O)CC2)cc1	none (no result: VP16 counter, RORg inh, ELG1 DNA repair, TDP1 cell CPT, TDP1 cell noCPT)
Cc1c(C(=O)N2CCN(c3ccc(F)cc3)CC2)sc2nc(-c3ccccc3)cn12	none
COc1ccc(-c2nc(N/N=C(\C)c3ccc(O)cc3)c3ccccc3n2)cc1	ELG1 DNA repair inconclusive, TDP1 cell CPT 21µM, TDP1 cell noCPT 7.3µM
CCOC(=O)C1(CC2CCCCO2)CCN(Cc2cc3ccccc3[nH]2)CC1 (centres undefined)	VP16 counter inconclusive, ELG1 DNA repair inconclusive, TDP1 cell CPT inconclusive, TDP1 cell noCPT 16µM
CC(C)CC(=O)N1CCN(C(=O)c2c[nH]c3ccccc23)CC1	none (no result: VP16 counter, RORg inh, ELG1 DNA repair, TDP1 cell CPT, TDP1 cell noCPT)
COc1ccc(NC(=O)c2cc(-c3cccc(OC)c3)on2)cc1	ELG1 DNA repair inconclusive
Cc1nnc(SC(C)C(=O)Nc2ccc(F)c(Cl)c2)n1C (centres undefined)	none (no result: VP16 counter, RORg inh, ELG1 DNA repair, TDP1 cell CPT, TDP1 cell noCPT)
Cc1cccc(NC(=O)N2CC(Oc3ccc(-c4nc(-c5ccccc5)no4)cc3)C2)c1	none (no result: VP16 counter, RORg inh, ELG1 DNA repair, TDP1 cell CPT, TDP1 cell noCPT)
NC1=NC[C@H](Cc2ccccc2)N1CCc1cc(C(F)(F)F)cc(C(F)(F)F)c1	TDP1 cell CPT 23.1µM, TDP1 cell noCPT 14.6µM
Cn1cc(CN[C@H]2C[C@H]3C(=O)NC[C@@H](CCC(=O)N4CCc5ccccc54)N3C2)c2ccccc21	none (no result: VP16 counter, RORg inh, ELG1 DNA repair, TDP1 cell CPT, TDP1 cell noCPT)
CN1CCc2c(sc3c2C(=O)NC(c2ccc(OC(=O)c4ccc(C(C)(C)C)cc4)cc2)N3)C1 (centres undefined)	TDP1 cell CPT inconclusive, TDP1 cell noCPT inconclusive (no result: VP16 counter, RORg inh, ELG1 DNA repair)
COc1ccc(C(=O)NCc2cc(C)nc3ccccc23)cc1	VP16 counter inconclusive, RORg inh inconclusive, ELG1 DNA repair inconclusive, TDP1 cell CPT inconclusive, TDP1 cell noCPT inconclusive
COc1cccc(C2CC(=O)NC3=C2C(=O)CC(C)(C)C3)c1 (centres undefined)	none (no result: VP16 counter, RORg inh, ELG1 DNA repair, TDP1 cell CPT, TDP1 cell noCPT)
CC(Nc1nc(-c2ccc(F)cc2)cs1)c1nc2cc(Cl)c(N3CCCCC3)cc2n1CCCO (centres undefined)	TDP1 cell CPT 7.3µM, TDP1 cell noCPT 5.8µM (no result: VP16 counter, RORg inh, ELG1 DNA repair)
